# Assay outcomes (PubChem)
# Compounds with a hit are over-represented: about 2.3% of the library has one in this group of screens.
# 697 NFkB inh: inhibitors of PMA/ionomycin-induced NF-kB reporter, 697 cells, primary screen, B-cell NF-kB inhibitor project, cell-based, luminescence, uHTS; 697 B-cell NF-kB luciferase reporter, 16 h; inhibition, % at 4 µM; hit rate 0.33% among 330,000; AID 435022, 2010; in the data active means inhibition above about 35%
# H9c2 TAG inh: inhibitors of triacylglycerol accumulation, primary screen, cell-based, uHTS, fluorescence, H9c2; hit rate 0.66% among 230,000; H9c2 cells, Nile Red lipid (TAG) fluorescence; cells loaded with 200 µM oleic acid; inhibition, % at 12.5 µM;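 active means pattern-corrected inhibition of lipid staining of at least 50% with the nuclear-stain viability signal not falling by more than 50%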;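 further: 0% = DMSO wells and 100% = triacsin C control wells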
# aSyn 5UTR inh: MLPCN primary screen, SNCA 5' untranslated region | alpha-synuclein 5'UTR reporter, inhibitor activity | inhibition, % (tested at 7.5 µM) | hit rate 0.82% among 300,000 | AID 1813, 2009; in the data active means inhibition above about 60%;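 further: H4 neuroglioblastoma cells stably carrying SNCA 5'UTR luciferase fusion; 0% = DMSO wells and 100% = positive control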
# Gli-Sufu block: Gli-Sufu pathway antagonists, primary screen, luciferase luminescence, Sufu-KO-LIGHT cells, uHTS; AID 588413, 2011; hit rate 0.74% among 340,000; Sufu-KO-LIGHT fibroblasts, Gli luciferase reporter luminescence; inhibition, % at 5 µM;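 active means inhibition above about 55%, limit read from the data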;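 further: 0% = DMSO-treated cells and 100% = wells with medium but no cells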
# Jurkat NFkB inh: inhibitors of induced NF-kB luciferase reporter, primary screen, TCR NF-kB activation inhibitor project, cell-based, luminescence, uHTS; Jurkat, PMA/ionomycin-induced NF-kB luciferase reporter; hit rate 0.53% among 330,000; inhibition, % at 4 µM; in the data active means inhibition above about 50%
# Shn3 inh set2: reduction of Shn3 3'UTR firefly luciferase signal, primary screen, Schnurri-3 inhibitor project, cell-based, Clone20 osteoblasts, set 2; inhibition, % at 12.5 µM; Clone20 osteoblast Shn3 3'UTR firefly luciferase, 24 h; AID 588674, 2011; hit rate 0.52% among 360,000;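 active means mean inhibition of at least 75% with every replicate also reaching 75%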;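 further: 0% = median of neutral control wells and 100% = pilot-screen positive control compound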
# Starred values were filed as active, the others as inactive; ? = inconclusive; · = no result given.
SMILES,697 NFkB inh,H9c2 TAG inh,aSyn 5UTR inh,Gli-Sufu block,Jurkat NFkB inh,Shn3 inh set2
Cc1c(C)c2ccc(OCC(=O)Nc3nccs3)cc2oc1=O,5.0,·,66.2*,-35.2,-24.7,25.0
O=C(CCl)Nc1c(C(=O)Nc2ccc3c(c2)OCCO3)oc2ccccc12,-155.7,0.4,-139.0,-67.8,-89.3,94.7*
c1ccc(-n2c(SCC3CCCCO3)nnc2-c2cnccn2)cc1 (stereo not drawn),8.1,3.6,13.9,0.7,-3.1,-4.8
COCCN(CC(=O)NC1CCCCC1)C(=O)/C=C/C(=O)c1ccc(OC)cc1O,·,10.0,78.8*,4.4,·,97.7*
CCOC(=O)C1=C(C)N=c2s/c(=C/c3ccc(OCC(=O)O)cc3)c(=O)n2C1c1ccc(F)cc1 (stereo not drawn),16.3,·,10.3,7.3,-2.1,-6.2
COc1cccc(-c2cc(C(F)(F)F)nc(-n3ccc([N+](=O)[O-])n3)n2)c1,15.0,-2.7,17.5,14.7,4.5,·
O=C(CCN1C(=O)/C(=C\c2ccccc2)SC1=S)Nc1ccc(C(=O)O)cc1,-0.1,·,20.5,12.2,-15.7,11.5
O=[N+]([O-])c1ccc(N2CCCCC2)cn1,-13.1,1.4,-23.1,-6.1,-3.5,-1.3
C/C(Cl)=C\Cn1c(O)c(N=NC(N)=S)c2cc(Br)ccc21,17.6,43.0,70.1*,13.1,4.6,21.1
O=C(Nc1cccc([N+](=O)[O-])c1)c1ccc([N+](=O)[O-])o1,·,85.6,·,·,·,43.7
Cc1ccc(C(=O)N/C(=C\c2ccc(-c3ccccc3[N+](=O)[O-])o2)C(=O)NCCCN2CCOCC2)cc1,5.3,·,70.6*,4.3,18.8,-25.2
COc1ccc(NC(=O)CC(Cc2ccc(Cl)cc2)C(=O)O)cc1 (stereo not drawn),-1.4,·,-8.7,2.5,4.2,0.9
COCc1cc(C)nc2sc(C(=O)NN)c(-n3cccc3)c12,-1.5,-0.8,71.4*,-1.3,7.9,-20.8
Cc1ccc(/C=N/NC(=O)c2nnn(-c3nonc3N)c2-c2cccs2)cc1,-14.2,·,69.3*,1.9,13.7,3.4
CCN(CC)CC(C)(C)C(=O)/C=C/c1ccc(/C=C/C(=O)C(C)(C)CN(CC)CC)cc1,·,112.3*,·,37.0,·,98.3*
O=C(c1cc(COc2ccc3ncccc3c2)on1)N1CCCC(O)C1 (stereo not drawn),1.1,-18.8,-36.1,29.0,7.4,53.2
COc1ccc2sc(-c3ccccc3OC)c(-c3ccc(OCCN4CCOCC4)cc3)c2c1,-8.3,-2.0,·,-1.6,·,19.5
COCCN=c1scc(-c2cccs2)n1/N=C/c1ccc(O)c(O)c1O,-9.2,18.7,66.9*,-1.0,-1.5,?
COC(=O)CSc1nnc([C@H](Cc2ccccc2)NC(=O)OC(C)(C)C)o1,-2.3,·,3.5,-2.6,-1.0,-22.9
COc1ccc(S(=O)(=O)Nc2ccc(Cc3ccncc3)cc2)cc1OC,-11.6,·,17.4,14.9,24.6,35.6
Cc1cc(C(=O)N/N=C/c2cccc(OC(=O)c3cccc(Br)c3)c2)n[nH]1,6.8,14.3,·,-11.6,-9.0,-30.1
CC1=Nc2cc(C(=O)O)ccc2Sc2ccc(Br)cc21,29.8,4.3,·,-5.3,-0.7,-0.6
NCCNc1cc(N2CCCC2)ccc1[N+](=O)[O-],-0.9,1.9,5.6,7.8,17.6,36.4
COC(=O)CSc1nc2nc(C)cc(C)n2n1,-3.2,-4.4,20.7,-0.4,-3.8,-3.5
C#CCOCCOCCOCCNc1nc(N2CCN(C(=O)CCCCCCCCCCNC(=O)[C@H](CO)n3cc(CCCSC)nn3)CC2)nc(N2CCN(C(=O)CCCCCCCCCCNC(=O)[C@H](CCCCN)n3cc(C[C@@H](C)CC)nn3)CC2)n1,-33.2,·,110.1*,·,49.6,·
SMILES,697 NFkB inh,H9c2 TAG inh,aSyn 5UTR inh,Gli-Sufu block,Jurkat NFkB inh,Shn3 inh set2
COc1ccc(-c2csc(NC(=S)NC(=O)/C=C/c3ccco3)n2)cc1OC,·,·,62.9*,-9.5,·,-12.3
CS(=O)(=O)N1CCC(Oc2ccccc2C(=O)N2CCNC(=O)C2)CC1,6.5,5.8,-10.1,-8.1,9.9,-2.2
CCn1c(-c2ccccc2Cl)nn(CC(=O)Nc2ccccc2OC)c1=S,-6.6,·,-5.2,-14.6,-19.5,20.7
CC1CC(C)(C)CC2(C1)NC(=O)N(CC(=O)N1CCN(Cc3ccc(C#N)cc3)CC1)C2=O (stereo not drawn),-21.4,-25.6,·,49.3,17.2,85.8*
CC(C)(C)c1ccc(C(=O)NCCC(=O)Nc2cc(Cl)ccc2N2CCOCC2)cc1,-10.6,56.8*,·,8.5,-6.1,0.6
C/C(=N\Nc1nc(-c2ccccn2)nc2ccccc12)c1ccc(F)cc1,-9.3,1.6,75.3*,8.8,19.5,-21.4
Cc1ccc(S(=O)(=O)NC(=O)Nc2ccc(N(C)C)cc2)cc1,-133.2,59.6*,-111.2,-18.3,-97.3,6.2
O=C(O)c1ccccc1C(=O)NCc1cccnc1,2.5,·,8.6,-4.6,5.1,3.4
C[n+]1c(-c2ccccc2)cc2c(=Cc3ccccc3)c3ccccc3n21,·,-0.2,·,77.1*,·,84.5
CC(CNC(=O)c1cc(COc2ccc3ncccc3c2)on1)c1ccccc1 (stereo not drawn),-28.9,-22.0,-4.0,48.6,38.4,88.3*
C=C1C(=O)OC2CC1C(O)CC(C)=CCCC(C)=CC(O)CC2C (stereo not drawn),·,100.4,·,19.6,·,96.2*
CNC1=C(N(C(C)=O)c2ccc(Br)cc2)C(=O)c2ccccc2C1=O,·,·,110.9*,94.1*,·,77.8
N#C/C(=C/c1ccc(N2CCOCC2)o1)c1ccc(Cl)cc1,·,·,-285.5,-78.8,·,91.2*
O=C1CC2(CCN(C(=O)c3ccccc3F)CC2)Oc2ccccc21,3.9,18.9,6.4,6.9,-15.9,87.3*
CN(C)CCNc1ccc2ncn3c4ccc(O)cc4c(=O)c1c23,·,74.7*,·,24.8,·,-28.9
CCCC(=O)NC(c1ccccc1OC)c1ccc2cccnc2c1O (stereo not drawn),-10.0,74.5,123.9*,·,45.8,87.8*
COc1cc(/C=C/C=C2/CC/C(=C/C=C/c3ccc(O)c(OC)c3)C2=O)ccc1O,·,9.7,·,-19.8,·,8.8
CCCOC1CCCN(C(=O)c2cc(Cl)c(Cl)cc2C(=O)O)C1 (stereo not drawn),-21.8,5.5,-25.2,-2.1,-13.3,-10.6
O=C1C=CC(=O)c2c(O)c(N3CCN(CCO)CC3)c(Cl)c(O)c21,·,100.2*,·,49.9,·,98.8*
